The values that follow come from paper PMC12040169 (PLOS Biology, 2025).

The assay concerns T1, C. trachomatis L2/434/Bu expressing GFP (CTL2-GFP).
T1 construct: L2/434/Bu GFP intracellular growth in HeLa cells
The arrangement: species or system HeLa; C. trachomatis total inclusion area by high-content imaging, normalised to DMSO. Conditions: total inclusion area; 28.5 h, 10 µM; inhibitor. An excerpt: We screened a library of 36,785 small molecules displaying drug-like properties and covering a wide chemical space (Fig 1A and S2A Data). In this process, we also complemented the assay described above with an imaging-based readout (Fig 1B). After measurements of bulk GFP and resorufin fluorescence, cells were fixed, stained with the DNA dye Hoechst, and imaged at a high-content imaging platform to detect chlamydial inclusions (GFP) and host cell nuclei (Hoechst). The total area and number of inclusions in individual wells and the number of nuclei then served as additional proxies for chlamydial growth and host cell viability. […] MICs were calculated as described above.
In the case of `S=P(Oc1ccccc1)(Oc1ccccc1)Oc1ccccc1` [CBK260987], the “% of control remaining” value is on record as 0.9936.

Consider `CCOC(=O)CC(C)(O)P(=O)(OC)OC` (stereo not drawn) [CBK261287], for which the “% of control remaining” value stood at 1.025.

For `O=C(c1cccc(S(=O)(=O)F)c1)N1CCCCC1` [CBK074224], the “% of control remaining” value turned out to be 0.8769.
